The values that follow come from patent publication US20150359843, “P53 ACTIVATING PEPTIDES” (Agency for Science, Technology and Research, published 2015).

The target in assay [1] is p53 wt-Δ22 (C-terminal truncated, lacking 372-393) (UniProt P04637 P04637:1-371). The assay is described as follows: pulldown; 36 nM RE. To be noted: tags: none (CosmoBio PURE IVT); chain copies: 4 inferred; dsDNA, one strand shown.
The target in assay [2] is p53 wt-FL (UniProt P04637 P04637:1-393). The assay is described as follows: pulldown; 36 nM RE; 17-fold when p53 amount doubled. The conditions noted are these: tags: none (CosmoBio PURE IVT); chain copies: 4 inferred; dsDNA, one strand shown.
Sequence of p53 wt-FL (P04637 whole entry, one chain of several): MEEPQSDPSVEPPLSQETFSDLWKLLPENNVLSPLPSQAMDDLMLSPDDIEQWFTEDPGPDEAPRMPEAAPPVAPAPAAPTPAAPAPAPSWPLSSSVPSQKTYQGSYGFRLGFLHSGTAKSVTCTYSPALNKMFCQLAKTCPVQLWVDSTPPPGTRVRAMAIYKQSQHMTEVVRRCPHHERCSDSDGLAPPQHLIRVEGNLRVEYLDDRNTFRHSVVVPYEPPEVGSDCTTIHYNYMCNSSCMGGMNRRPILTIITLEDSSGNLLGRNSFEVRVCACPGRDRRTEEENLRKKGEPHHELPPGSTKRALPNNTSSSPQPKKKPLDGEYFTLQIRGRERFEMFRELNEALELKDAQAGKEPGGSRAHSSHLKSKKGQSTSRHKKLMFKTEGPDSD

Sequence of p53 wt-Δ22 (C-terminal truncated, lacking 372-393) (P04637 1-371, stated change not applied, one chain of several): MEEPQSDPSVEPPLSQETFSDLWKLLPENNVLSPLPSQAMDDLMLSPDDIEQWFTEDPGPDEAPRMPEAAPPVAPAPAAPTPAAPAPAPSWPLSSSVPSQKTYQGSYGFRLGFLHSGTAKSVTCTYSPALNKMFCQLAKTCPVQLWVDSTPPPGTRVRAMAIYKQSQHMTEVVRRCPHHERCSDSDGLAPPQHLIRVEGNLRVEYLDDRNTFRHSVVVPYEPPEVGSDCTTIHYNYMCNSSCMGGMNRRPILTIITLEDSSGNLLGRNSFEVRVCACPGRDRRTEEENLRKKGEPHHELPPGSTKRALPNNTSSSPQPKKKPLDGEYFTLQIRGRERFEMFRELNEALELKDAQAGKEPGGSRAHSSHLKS

With CTTGGGAACAAGGGCATGAGCTTGTCTGGGCT, the binding signal in assay [1] was approximately 3 fold over control DNA.
Turning to CGCGCCTGCAAGTCCTGACTTGTCCGCGGC, the binding signal in assay [2] was approximately 2.8 fold over control DNA.
